Shown are actives, neighbours in structure and some others; about 3% of the full set was active somewhere.
C2C12 statin: suppression of simvastatin myotoxicity | AID 602340 | actives 0.78% (n = 330,000) | C2C12 myotubes + simvastatin, ATP luminescence, 48 h; scaled: DMSO 0, geranylgeraniol control 100 | rescue of ATP level, % at 7.49 µM;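 active = mean ATP rescue above about 67%, or every replicate alone reaching that limit, limit read from the data, passing the limit was not always enough; inconclusive = no clear call, values can overlap the other calls; inactive = mean under the limit and some replicate under it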;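 also: myotubes were challenged with 10 µM simvastatin during compound exposure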
MITF act: increases MITF-driven TRPM1 promoter luciferase signal; SK-MEL-5 TRPM1-promoter luciferase, 24 h; % of positive control, neutral wells = 0; activation, % at 12.5 µM; actives 0.75% (n = 300,000);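 active = mean activation of at least 80% with every replicate also reaching 80%; inconclusive = mean reaches 80% but some replicate falls short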
Wnt bcat act: Wnt/beta-catenin pathway activation; Wnt/beta-catenin reporter cell assay, activator, plate reader; activation, % at 9.35 µM; actives 1.2% (n = 300,000); AID 743398; in the data active = activation above about 30%, passing the limit was not always enough; inconclusive = no clear call, values can overlap the other calls
esBAF inh: inhibitors of esBAF chromatin remodeling in mouse ES cells; Bmi1-luciferase knock-in reporter, 24 h; 100% = twice the neutral-well signal; reporter increase, % at 12.5 µM; actives 2% (n = 350,000); in the data active = activation above about 40%; inconclusive = no clear call, values can overlap the other calls;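 also: a rise in the Bmi1 reporter signal indicates esBAF inhibition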
Numbers stand for hits; i = inactive; ? = inconclusive; nt = no result shown.

SMILES	C2C12 statin	MITF act	Wnt bcat act	esBAF inh
Cn1cnnc1SCC(=O)Nc1ccc2nc(SCc3ccccc3)sc2c1	nt	i	i	69
Cc1ccc(C(=O)Nc2ccsc2C(=O)O)cc1	nt	i	i	nt
CCn1c2ccccc2c2nc3cc(OC)c(OC)cc3nc21	i	nt	i	49
C[C@@H]1CN([C@@H](C)CO)C(=O)c2cc(/C=C/c3ccccc3)cnc2O[C@@H]1CN(C)C(=O)c1ccc(F)cc1	i	nt	nt	i
CCOC(=O)c1sc(-c2ccccc2)nc1C	nt	i	?	nt
CO[C@H]1CN(C)C(=O)c2cc(NC(=O)NC3CCCCC3)ccc2OC[C@@H](C)N(CC2CCOCC2)C[C@@H]1C	i	nt	nt	i
COc1ccc(NC(=O)Nc2ccc3c(c2)C(=O)N([C@@H](C)CO)C[C@H](C)[C@H](CN(C)C(=O)c2ccccc2)OCCCC[C@@H](C)O3)cc1	i	nt	nt	i
O=C(Cc1sc(Nc2ccccc2)nc1-c1ccccc1)NCc1ccccc1	i	i	i	75
O=C(Nc1cccc(F)c1)Nc1ccc2c(c1)CCC2	i	?	34.0	63.9
O=C(C[C@H]1CC[C@@H]2[C@H](COC[C@H](O)CN2S(=O)(=O)c2ccccc2)O1)N1CCc2ccccc2C1	i	nt	nt	i
COc1ccc(-c2ccc3n(c2=O)C[C@H]2[C@H](CO)[C@@H](C(=O)N4CCOCC4)[C@@H]3N2C)cc1	i	nt	nt	i
C=CCSc1nc(C)c2cc(C)cc(C)c2n1	133	i	i	i
COc1ccccc1CNC(=O)C[C@@H]1CC[C@@H]2[C@H](COC[C@@H](O)CN2C(=O)Nc2ccc(F)cc2)O1	i	nt	nt	i
Cc1ccc(S(=O)(=O)Nc2ccc3c(c2)C(=O)N([C@H](C)CO)C[C@@H](C)[C@H](CN(C)C(=O)Nc2ccc(F)cc2)OCCCC[C@@H](C)O3)cc1	nt	nt	nt	i
COc1ccccc1N1CCN(/N=C/c2cccc(Cl)c2)CC1	i	nt	42.1	99.7
CCOC(=O)C1CCCN(C(=O)c2ccc3nc(-c4cccc(OC)c4)oc3c2)C1 (stereo unspecified)	i	i	i	48
COCCNc1oc(-c2ccc(Cl)cc2)nc1C#N	nt	81	43	nt
CCOCC(=O)Nc1nc2ccc(OCC)cc2s1	i	i	46	i
Cc1cccc(NC(=S)N/N=C/c2c[nH]c3ccccc23)c1	i	i	i	88
Cc1ccc(-c2nc(N)n(C(=O)c3cccnc3)n2)cc1	i	nt	i	43.4
O=C(/C=C/c1ccccc1)c1ccc2c(c1)OCCCCO2	nt	91	i	nt
O=C(Nc1nc(-c2ccccn2)cs1)C12CC3CC(CC(O)(C3)C1)C2	nt	i	40	nt
C[C@H]1CN([C@@H](C)CO)C(=O)c2cc(NS(=O)(=O)c3ccccc3)ccc2O[C@H]1CN(C)S(=O)(=O)c1ccc(F)cc1	i	nt	nt	i
O=c1cc(OCc2ccccc2)cc[nH]1	i	i	i	i
COc1ccc(C/C(C)=N/NC(=S)Nc2ccccc2)cc1	i	i	i	60
SMILES	C2C12 statin	MITF act	Wnt bcat act	esBAF inh
C[C@@H]1CCCCO[C@@H](CN(C)Cc2ccc(C(=O)O)cc2)[C@H](C)CN([C@@H](C)CO)C(=O)c2cc(NC(=O)Nc3ccc4c(c3)OCO4)ccc2O1	nt	nt	nt	i
COc1ccc(/C=C/c2nc(-c3ccccc3O)n[nH]2)cc1	nt	i	38	nt
C[C@H]1CN([C@@H](C)CO)S(=O)(=O)c2ccc(C#CC(C)(C)O)cc2O[C@@H]1CN(C)C(=O)CN(C)C	i	nt	nt	i
O=C(NCCCNCCCNC(=O)c1ccccn1)c1ccccn1	115	i	i	i
CC(=O)N1c2ccc(S(=O)(=O)NCCC(=O)NCCc3ccc(C)cc3)cc2CC1C (stereo unspecified)	109	i	i	i
O=c1c2ccccc2nc2n1CCc1c-2[nH]c2ccccc12	i	i	40.7	i
Cc1ccc(-c2cnc3c(c2)C(=O)N([C@@H](C)CO)C[C@@H](C)[C@H](CN(C)C(=O)c2cccc(F)c2)O3)cc1	i	nt	nt	i
CCOC(=O)c1cc(-c2ccccc2C)nn1Cc1cc(C)no1	i	i	i	46
O=c1[nH]c(=S)c2[nH]c(=S)n(-c3ccccc3)c2[nH]1	99	i	i	nt
NC(=O)C1CCN(Cc2nc3ccccc3c(=O)[nH]2)CC1	i	i	i	i
O=C(C[C@H]1C[C@@H]2c3cc(NC(=O)C4CCC4)ccc3O[C@@H]2[C@@H](CO)O1)NCc1ccc2c(c1)OCO2	i	nt	nt	i
Brc1ccc(-c2csc(/N=C/N3CCOCC3)n2)cc1	i	i	nt	51
CCOC(=O)c1sc(=NC(=O)c2ccccc2Br)n(C)c1C	i	?	32	58
CCc1cccc(NC(=O)c2cnn(-c3ccccc3)c2C)c1	i	nt	i	i
N#Cc1cnn(Cc2ccc(Cl)cc2)c1N	i	i	nt	i
Cc1c(C(=O)NC(=S)NCC(C)C)oc2ccccc12	nt	90	i	nt
O=c1c2ccccc2nc2c3ccccc3c(NCc3ccccn3)nn12	nt	i	49	nt
O=C(O)c1ccc(N=Nc2c(O)[nH]c3ccc(Br)cc23)cc1	i	i	i	80
O=C(Nc1ccc(S(=O)(=O)N2CCOCC2)cc1)c1ccc([N+](=O)[O-])o1	88	i	i	i
O=C(OCc1ccccc1)N1CCC2CC1c1ccc(/C=C/CCCCl)cc12 (stereo unspecified)	i	nt	i	59.0
O=C(C[C@@H]1C=C[C@H](NS(=O)(=O)c2ccccc2F)[C@H](CO)O1)NCCCN1CCOCC1	i	nt	nt	i
O=C(C=Cc1ccco1)c1ccc2ccccc2c1	nt	i	61	nt
Brc1ccccc1OCCCn1cnc2ccccc21	i	92	i	48
CCC(CO)Oc1cc(NCc2ccc(O)cc2)c2ncn(C(C)C)c2c1 (stereo unspecified)	i	i	i	i
O=C(C[C@@H]1CC[C@@H]2[C@H](COC[C@H](O)CN2S(=O)(=O)c2cccc(F)c2)O1)NCc1ccncn1	i	nt	nt	i
SMILES	C2C12 statin	MITF act	Wnt bcat act	esBAF inh
COc1ccc(/C=N/N2CCN(c3ccccc3OC)CC2)cc1OC	i	i	nt	i
C[C@@H]1CN([C@@H](C)CO)C(=O)c2cc(NC(=O)C3CCCCC3)ccc2O[C@@H](C)CCCCO[C@@H]1CN(C)C(=O)Nc1ccc2c(c1)OCO2	nt	nt	nt	i
COc1cccc(S(=O)(=O)N2CCCCN3[C@H](C2)[C@H](c2ccc(C#CCC(C)C)cc2)[C@@H]3CO)c1	i	nt	nt	i
C[C@@H]1CN([C@H](C)CO)S(=O)(=O)c2ccc(C#CCN(C)C)cc2O[C@H]1CN(C)C(=O)Nc1ccccc1F	i	nt	nt	i
CN(C)c1ccc(/C=N/c2cc(-c3ccccc3)nn2-c2ccccc2)cc1	i	nt	i	62
CCOC(=O)C1CCCN(C(=O)CSCc2ccccc2)C1 (stereo unspecified)	i	i	i	48
CCCC(=O)Nc1ccc2c(c1)C(=O)N(C)[C@@H]1CC[C@H](CC(=O)NCc3ccccc3F)O[C@H]1CO2	i	nt	nt	i
C[C@@H]1CN([C@@H](C)CO)C(=O)Cc2cc(NS(=O)(=O)c3cccs3)ccc2O[C@H]1CN(C)CC1CC1	i	nt	nt	i
CCOc1cccc(OCCCCN2CCOCC2)c1	i	i	i	i
CSc1ccccc1OCc1cc(C(=O)N2CCN(c3ncccn3)CC2)no1	i	i	i	i
N/C(=N\OC(=O)c1ccc(Cl)cc1Cl)c1ccncc1	nt	nt	34.8	nt
C[C@H](CO)N1C[C@H](C)[C@H](CN(C)C(=O)Nc2cccc3ccccc23)Oc2ccc(NC(=O)C3CCCCC3)cc2CC1=O	i	nt	nt	i
O=C(Nc1ccc(-c2noc(-c3ccccc3F)n2)cc1)c1cccs1	i	?	i	i
CCn1ncc(C(=O)Nc2cccc(Cl)c2)c1C	i	i	i	53

Screening data from PubChem.
